# Experimental data published in PubChem BioAssay (NCATS).
# Inconclusive results are not listed. A call without a number means that no potency is given here. Activity calls are given as the source filed them. Calls come from the whole dose curve; as a rule, active = well fitted cell-killing curve with a large enough effect; inconclusive = small, poorly fitted or top-dose-only effect, or effect the other way; inactive = no such curve, though single readings can be large or run the other way.
# Legend:
# [1] = Viability qHTS for spleen associated tyrosine kinase inhibitor (SYKi) naive MV4-11 cells (AID 1963823); conditions: MV4-11 AML viability, CellTiter-Glo luminescence, 72 h; series mostly up to 45 µM; note: nearly all actives have a fitted effect of over 40% in size
# Summary of the method: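 Read-out: CellTiter-Glo luminescence. Exposure: 72 hr, 37 C, 5% CO2, 95% humidity. Cells: MV4-11 without SYK inhibitor history, 500/well, qHTS format.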
# [2] = Viability qHTS for spleen associated tyrosine kinase inhibitor (SYKi) drug resistant MV4-11 cells (AID 1963824); conditions: SYKi-resistant MV4-11 viability, CellTiter-Glo, 72 h; series mostly up to 45 µM; note: nearly all actives have a fitted effect of over 35% in size
# Summary of the method: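 CellTiter-Glo luminescence, read 10 min after reagent addition, reports viability after a 72 hr compound exposure. Cells are an MV4-11 line made resistant to SYK inhibition, seeded at 500 per well onto compound-containing plates.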
# Potency is the fitted concentration of half-maximal effect.
SMILES,Potency [1],Potency [2]
COc1cc(CCc2ccccc2)c(C(=O)O)c2c1CC(C(C)(C)O)O2 (configuration not stated),inactive,2.27 µM (active)
CCc1cccc(CC)c1-n1c(C=C(C)C)c(C(=O)N2CCNCC2)cc(-c2nc(-c3ccc(C(F)(F)F)cc3)cs2)c1=O,inactive,inactive
CC1=C(CCC(C)O[C@@H]2O[C@H](CO)[C@@H](O)[C@H](O)[C@H]2O)C(C)(C)CC(O)C1 (some centres not stated),inactive,inactive
CC(=O)OC1C(O)CC(O[C@@H]2O[C@H](CO)[C@@H](O)[C@H](O)[C@H]2O)C2CCC3C(=O)OC(c4ccoc4)CC3(C)C21 (some centres not stated),inactive,inactive
O=C(NCc1cccc(O)c1)c1cc2cc(F)ccc2[nH]1,16.4 µM (active),13 µM (active)
CC1(CO)CC2C(O)C(=O)C3(CO)CC3(C)C2C1 (configuration not stated),inactive,inactive
O=C(Nc1ccc(S(=O)(=O)C(F)(F)F)cc1)C1=CCN(c2ncccc2C(F)(F)F)CC1,5.8 µM (active),3.66 µM (active)
CC/C=C\[C@H](O)[C@H](O)C1=C(C)C(=O)[C@]2(O1)C(=O)N[C@@](O)(C(=O)c1ccccc1)[C@@H]2O,inactive,inactive
CCc1ccc2nc(Nc3cc(Cc4ccccc4)nc(NC4CCC(O)CC4)n3)sc2c1 (configuration not stated),8.33 µM (active),6.61 µM (active)
CC1CCC/C=C/C(=O)c2c(O)cc(O)cc2CC(=O)O1 (configuration not stated),3.66 µM (active),2.06 µM (active)
CC1(C)CC[C@]2(C(=O)O[C@@H]3O[C@H](CO)[C@@H](O)[C@H](O)[C@H]3O)CC[C@]3(C)C(=CCC4[C@@]5(C)C[C@@H](O)[C@H](O)C(C)(C)C5[C@H](O)C[C@]43C)[C@@H]2[C@@H]1O (some centres not stated),inactive,inactive
